The record followed here is PMC7819943, “Rice protein-binding microarrays: a tool to detect cis-acting elements near promoter regions in rice”.

Whole data set: some 68,000 sequences, median “fluorescence intensity (a.u.)” near 9,100, cut for the highest 2% near 16,000. Only a selection was taken, and the highest values are over-represented in it overall.

OsWRKY34, sequence (Q0JBA9 entry or part of it): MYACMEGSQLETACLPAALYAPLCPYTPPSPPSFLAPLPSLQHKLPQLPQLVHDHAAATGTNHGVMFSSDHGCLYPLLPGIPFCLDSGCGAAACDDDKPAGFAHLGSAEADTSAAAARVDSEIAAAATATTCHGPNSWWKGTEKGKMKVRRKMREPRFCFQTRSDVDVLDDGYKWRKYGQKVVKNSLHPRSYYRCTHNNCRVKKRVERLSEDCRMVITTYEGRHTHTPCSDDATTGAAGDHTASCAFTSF

This assay concerns the target OsWRKY34 (Oryza sativa, UniProt Q0JBA9 1-250). Nature of the assay: protein-binding microarray (RPBM); PBS, 2% BSA, 51.3 ng/ul salmon testes DNA, 50 uM zinc acetate, 200 nM TF, 25 C, 1 h; high values mean tight binding. The following applies: protein: recombinant; tags: N-terminal polyhistidine and DsRed monomer fusion (pET32a); label: CyDye5-dUTP incorporated in the synthesized complementary strand; 3' TTTTT single-stranded linker to array surface; dsDNA, one strand shown. The gist of the method: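 The binding signal is fluorescence intensity per feature, in arbitrary units, read on an Axon 4000B scanner. Polyhistidine- and DsRed-tagged transcription factors (N-terminal fusions) from E. coli BL21-CodonPlus were purified on Ni–NTA and applied at 200 nM for 1 h at 25 °C to a double-stranded, BSA-blocked custom Agilent array in buffer with 50 µM zinc acetate.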
Consider “CGAATGGTCAAACATATGAGAAAAAGTCAACGATGTCATCCGGAGTCACCTAGTGCAG”, for which the binding signal is 13900 fluorescence intensity (a.u.).

With “GGCGTGTTGTGTTCGGGTGGGTGCTGCGCAGGCTGCTGTACGGAGTCACCTAGTGCAG”, the binding signal was 17300 fluorescence intensity (a.u.).

For “CTTCCTCCGTTTCACAATGTAAGTCGTTCTAGCATTTTTCCGGAGTCACCTAGTGCAG”, the binding signal was 8110 fluorescence intensity (a.u.).

As for “CCGGGACGTGTGCCGCCGCTTAAGCCCGCTCTTTATACGTCGGAGTCACCTAGTGCAG”, the binding signal is 9690 fluorescence intensity (a.u.).

As to “ATATCGAAATTGATGCTTGACCAGTCAACACTACTTAATCCGGAGTCACCTAGTGCAG”, the binding signal is 9070 fluorescence intensity (a.u.).

As for “TTGACCACCAAGCTCCTGCTTCTTGCAATCTTGATCGATACGGAGTCACCTAGTGCAG”, the binding signal is 9170 fluorescence intensity (a.u.).

For “GGTGTTAGCTTTAGGTTTTGGTGTTTGGTTGGGTAATTTTCGGAGTCACCTAGTGCAG”, the binding signal is 17300 fluorescence intensity (a.u.).

On to “TCTCACTCTCGAGCCATCGTCTTCAGCTCGCTCATTACTGCGGAGTCACCTAGTGCAG”, for which the binding signal was 9030 fluorescence intensity (a.u.).

Consider “AATATTTTTTTTTACTGTTTTCACTTTGACCATTAATATTCGGAGTCACCTAGTGCAG”, for which the binding signal was 9790 fluorescence intensity (a.u.).

For the sequence “CCATGTATCACACTCCGTTCATATATTCCTGGGCTGTATTCGGAGTCACCTAGTGCAG”, the binding signal was 8450 fluorescence intensity (a.u.).

With “GCCGGTCTCCTCCCCGCCACCGCCGCCGCCGCCGCCAATGCGGAGTCACCTAGTGCAG”, the binding signal is 8650 fluorescence intensity (a.u.).

Take “TCTTGCAATCTTGATCGATAGTCTCCTCCATCTTCTTCGTCGGAGTCACCTAGTGCAG”: the binding signal is 8680 fluorescence intensity (a.u.).

As for “ATCCCGCTTATCCCACTTCTAATTCATTTTTTCTTTTAAACGGAGTCACCTAGTGCAG”, the binding signal is 10900 fluorescence intensity (a.u.).

On to “CTTCGCTTTCGTCACGTTCTTGATTTGGGCGGGCGCGGAGCGGAGTCACCTAGTGCAG”, for which the binding signal is 8980 fluorescence intensity (a.u.).

On to “TTGTAGTCCGCTGCTTTCCCTTTCTTTTATCTTCTCTTTCCGGAGTCACCTAGTGCAG”, for which the binding signal was 8450 fluorescence intensity (a.u.).

“GCCGAGCCCCATCTTCTGCTGCGACCCCGTAGCGCTCAACCGGAGTCACCTAGTGCAG”: the binding signal was 9240 fluorescence intensity (a.u.).

In the case of “CTCTGTCCTATTGGAACATTTCTCTGAAGCAACACCATATCGGAGTCACCTAGTGCAG”, the binding signal was 9340 fluorescence intensity (a.u.).

Take “TTGGTGGGCCGTTATTTTGTTTGGGCTGGATTTGCACGTTCGGAGTCACCTAGTGCAG”: the binding signal is 11700 fluorescence intensity (a.u.).

“GCAACTGATAGACTAACTTGTCCGGTCCTGTTTTGGAATCCGGAGTCACCTAGTGCAG”: the binding signal is 10200 fluorescence intensity (a.u.).

For the sequence “GGACATTTGGAACTGATTACTCCTACTACTCTAGTGAAAACGGAGTCACCTAGTGCAG”, the binding signal was 8400 fluorescence intensity (a.u.).

Consider “TTTCTTTGACTCGGTGACTTTGTGAGAGATGTTTTATGCCCGGAGTCACCTAGTGCAG”, for which the binding signal was 9190 fluorescence intensity (a.u.).

As to “AAATCCCCTTGTTACCGCGCGTTGTTTGGTTGTACCGCGCCGGAGTCACCTAGTGCAG”, the binding signal was 16600 fluorescence intensity (a.u.).

In the case of “GTCTTTTCTTCAAGGTTATCTTTTTTGTCCCTTTTTTATTCGGAGTCACCTAGTGCAG”, the binding signal was 15200 fluorescence intensity (a.u.).

For “ATAAAATAGTTGACTGGCTATCTTCTACTCCACTTGGTATCGGAGTCACCTAGTGCAG”, the binding signal is 8860 fluorescence intensity (a.u.).

Consider “AGTTCACTTTAGGTCCCTCTATTTGTCGTCCAGTCTGATTCGGAGTCACCTAGTGCAG”, for which the binding signal was 8180 fluorescence intensity (a.u.).

Turning to “AATCGCTTTCTCTCTCTTCTTCCTTGCTCTCTCATACAACCGGAGTCACCTAGTGCAG”, the binding signal is 10200 fluorescence intensity (a.u.).

On to “GCTTCCTCGGCCTCGGGCCGCGTCTCCATGGTCGACTTGACGGAGTCACCTAGTGCAG”, for which the binding signal is 11200 fluorescence intensity (a.u.).

For the sequence “ACTGTTCGTTTTTCCACTTAAGTTCTGCTTGGTTTTTTTTCGGAGTCACCTAGTGCAG”, the binding signal was 16600 fluorescence intensity (a.u.).

As to “GTTGATTTTTTTTAAATATGTTTGACCGTTCGTCTTATTCCGGAGTCACCTAGTGCAG”, the binding signal was 8600 fluorescence intensity (a.u.).

On to “TTTGACGCCGTTGACTTTTTTAAAAATGTTTGACCGTTCACGGAGTCACCTAGTGCAG”, for which the binding signal is 25100 fluorescence intensity (a.u.).

With “CTGAACATGTTGTTCAGTTGGCCTCGTTTTCTCACCTTTGCGGAGTCACCTAGTGCAG”, the binding signal was 9320 fluorescence intensity (a.u.).

Consider “GATGGATGGGGTGGGGACTGGGGATGGATGGAGGCGGCGGCGGAGTCACCTAGTGCAG”, for which the binding signal is 21300 fluorescence intensity (a.u.).

Turning to “CATTGTGCGCTCTGGAGAGGCTCCAAACCACCATTGTTCGCGGAGTCACCTAGTGCAG”, the binding signal was 8090 fluorescence intensity (a.u.).

“GGTTGGTTTCTTTGTTTTTCTCTTATATTTACACTATATTCGGAGTCACCTAGTGCAG”: the binding signal was 23800 fluorescence intensity (a.u.).

Regarding “CATGTCACTATACTATTATATCCTATTATATCCTATAATACGGAGTCACCTAGTGCAG”, the binding signal was 8100 fluorescence intensity (a.u.).

As for “GCCGCGCCCGCGTCACCACCGCTACCGCCCGCGCGTCCCTCGGAGTCACCTAGTGCAG”, the binding signal is 8940 fluorescence intensity (a.u.).

Regarding “TTCGTTTCAAAATATTTGACACCGTTGACTTTTTAGCACACGGAGTCACCTAGTGCAG”, the binding signal was 25700 fluorescence intensity (a.u.).

For “TTAAATAAGACAAATGGTCAAACATGTGCTAAAAAGTCAACGGAGTCACCTAGTGCAG”, the binding signal was 10600 fluorescence intensity (a.u.).

With “TATATATATATATATATATGTGTGTGTGTGTGTGTATGGTCGGAGTCACCTAGTGCAG”, the binding signal is 9770 fluorescence intensity (a.u.).

On to “GCGTCGCCTGCCGCCTCCGCTTCCGCTCCACTCCGCTTCGCGGAGTCACCTAGTGCAG”, for which the binding signal is 12000 fluorescence intensity (a.u.).

Regarding “ATTTGATACTTCTCTCGCCTTTCTTTATTATTCTCCCGCTCGGAGTCACCTAGTGCAG”, the binding signal is 8420 fluorescence intensity (a.u.).

For “GGTTCTTCTGAGCGGGGCCGGGGCGGGGCGGCAGCTGGGGCGGAGTCACCTAGTGCAG”, the binding signal was 30000 fluorescence intensity (a.u.).
